According to PubChem BioAssay AID485272 (The Scripps Research Institute Molecular Screening Center, 2010):
Screen size: about 330,000 compounds; about 1,300 (0.39%) were called active.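 The calls were made as follows: active = percent inhibition above a cutoff equal to the mean of all tested compounds plus 3 SD (cut at about 15% in these data); inactive = the rest.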 Shown is part of a subset that was picked to be rich in actives.

molecular target: Protein-arginine deiminase type-4 (Homo sapiens) (UniProt Q9UM07); assay: protein arginine deiminase 4 enzyme blockade – biochemical, fluorescence polarization, 1536-well format, primary screen (AID 485272); conditions: recombinant PAD4, RCA probe fluorescence polarization; at 6.36 µM; stronger effect = higher value;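 also: 0% = PAD4 with RCA probe and DMSO and 100% = probe without PAD4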
Sequence (Q9UM07 whole entry, looked up): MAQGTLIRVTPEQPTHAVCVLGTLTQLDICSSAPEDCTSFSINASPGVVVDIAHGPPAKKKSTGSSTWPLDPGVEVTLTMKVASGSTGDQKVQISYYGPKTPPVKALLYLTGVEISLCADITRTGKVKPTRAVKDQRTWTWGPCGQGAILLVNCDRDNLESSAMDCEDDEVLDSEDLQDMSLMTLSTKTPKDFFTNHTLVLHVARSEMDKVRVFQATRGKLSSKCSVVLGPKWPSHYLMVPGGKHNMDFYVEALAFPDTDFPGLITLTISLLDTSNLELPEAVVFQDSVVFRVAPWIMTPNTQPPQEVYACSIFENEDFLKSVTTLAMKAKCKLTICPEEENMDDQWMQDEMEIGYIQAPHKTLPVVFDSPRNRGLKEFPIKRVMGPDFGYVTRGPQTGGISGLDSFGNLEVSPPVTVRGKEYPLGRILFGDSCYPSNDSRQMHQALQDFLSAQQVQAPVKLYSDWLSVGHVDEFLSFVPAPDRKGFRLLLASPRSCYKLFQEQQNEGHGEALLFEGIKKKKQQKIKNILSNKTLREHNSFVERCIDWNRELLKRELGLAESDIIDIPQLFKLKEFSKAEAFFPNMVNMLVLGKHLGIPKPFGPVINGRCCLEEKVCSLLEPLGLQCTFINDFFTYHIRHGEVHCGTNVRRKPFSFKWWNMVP

Compound | inhibition
O=Cc1c(NCCc2cccc(F)c2)c2ccccc2[nH]c1=O | -4.74% (inactive)
CN(C)N1C(N)=C(C#N)C(c2ccc(Br)cc2)C2=C1CCCC2=O (centres undefined) | -7.04% (inactive)
COc1ccc(-c2nc(CS(=O)CC(=O)NCc3ccccn3)c(C)o2)cc1 (centres undefined) | 30.3% (active)
CC(C)C(NC(=O)OCc1ccccc1)C(=O)OCC(=O)N1C(C)CCCC1C (centres undefined) | 2.54% (inactive)
Cc1nnsc1S(=O)(=O)Cc1ccccc1Cl | -3.79% (inactive)
Cc1ccc(S(=O)(=O)N(CC(=O)Nc2cccnc2)c2ccc(Br)cc2)cc1 | 1.31% (inactive)
COc1ccc([C@@H]2[C@@H]3C(=O)N(C(C)(C)C)C(=O)[C@@H]3[C@]3(Cc4ccccc4)C(=O)N(c4cccc(Br)c4)C(=O)N23)cc1 | 0.18% (inactive)
C=C1CCC(N(O)c2cc(C)on2)C(=C)CCC2C1CC2(C)C (centres undefined) | -6.2% (inactive)
CCC(CO)Oc1cc(NC(=O)c2cccc(F)c2)c2ncn(C(C)C)c2c1 (centres undefined) | 3.9% (inactive)
O=S(=O)(Cc1nnnn1-c1ccc(Br)cc1)c1ccc(F)cc1 | -0.08% (inactive)
Cc1nn(-c2ccccc2)c(C)c1NC(=O)COC(=O)c1cc(Cl)ccc1O | 2.71% (inactive)
COc1ccc(S(=O)(=O)N2CCOCC2)cc1NC(=O)CSc1ncnc2ccccc12 | 18.5% (active)
COc1ccc(-c2cn3ccc(C)cc3n2)cc1 | -3.72% (inactive)
CONc1nc2nonc2nc1NOC | -1.87% (inactive)
CCOc1ccc(S(=O)(=O)N2CCCCC2)cc1NC(=O)CN1CCCC1c1cccs1 (centres undefined) | -0.57% (inactive)
C=CCNC(=O)c1ccccc1NC(=O)c1ccc(Cl)c(S(=O)(=O)Nc2cccc(C)c2C)c1 | 2.11% (inactive)
CCOC(=O)c1c(C)[nH]c(C2=NNC(=NC(C)COC)SC2)c1C (centres undefined) | -4.38% (inactive)
CCc1ccc(OC(C)C(=O)Nc2ccc(S(=O)(=O)Nc3cc(C)on3)cc2)cc1 (centres undefined) | -0.06% (inactive)
COc1ccccc1OCCCCCCN1CCN(C)CC1 | -0.69% (inactive)
CCOCC(=O)NCc1ccc2c(c1)cc(C)n2C | 6.21% (inactive)
COC(=O)c1cc(S(=O)(=O)N2CCN(c3cc(C)ccc3C)CC2)c[nH]1 | -1.18% (inactive)
CC(=O)c1cccc(NC(=O)N2CCCC2C(=O)NCCC(C)C)c1 (centres undefined) | -0.58% (inactive)
Cc1[nH][nH]c(=O)c1C(c1ccc(-c2ccc(Cl)cc2)o1)c1c(C)[nH][nH]c1=O | 20.2% (active)

Compound | inhibition
Cn1c(=O)cc(OCC(=O)N2CCN(c3ccccc3F)CC2)c2ccccc21 | -3.43% (inactive)
CC(C)=C1C2CCC1C1C(=O)N(NC(=O)c3ccco3)C(=O)C21 (centres undefined) | -4.39% (inactive)
O=C(O)COCC(=O)NCc1csc2ccc(Cl)cc12 | -2.02% (inactive)
O=C(O)CC(SCC(=O)Nc1ccc(Br)cc1)C(=O)O (centres undefined) | 1.63% (inactive)
CC1CN(c2nc(-c3ccccc3)nnc2-c2ccccc2)CC(C)O1 (centres undefined) | -2.42% (inactive)
O=C(NNC(=O)c1cccc(S(=O)(=O)Nc2ccc(Cl)cc2)c1)c1ccc(=O)[nH]c1 | 0.33% (inactive)
CCc1ccc(NC(=O)NC(C)c2ccc3c(c2)OCO3)cc1 (centres undefined) | -1.12% (inactive)
CC(C)n1cnc2c(NCc3ccccc3)cc(OCC3CCN(C)CC3)cc21 | 16.8% (active)
CCc1ccccc1NC(=S)Nc1cc(OC)c(NC(=O)C(C)C)cc1OC | 41.1% (active)
O=c1oc2ccc(C#CC3(O)CCCCC3)cc2cc1-n1cc(-c2ccsc2)nn1 | 2.6% (inactive)
CCOc1ccc(S(=O)(=O)n2ccnc2)c2ccccc12 | 3.78% (inactive)
O=S(=O)(Cc1cc(Cl)nc(-c2cccnc2)n1)c1ccccc1 | -1.95% (inactive)
CCOc1cc2c(cc1OCC)C(C(=O)O)C(c1ccc(OC)c(O)c1)N(C)C2=O (centres undefined) | -1.73% (inactive)
CCOC(=O)c1c(N)nn(C(=O)c2ccccc2)c1-c1ccccc1 | -9.18% (inactive)
CNC(=S)NNC(=O)c1oc2nc(-c3ccccc3)cc(-c3ccco3)c2c1N | 19.9% (active)
COc1ccc(CNC(=O)COc2cccnc2[N+](=O)[O-])cc1 | 1.13% (inactive)
CCN(C(=O)CSc1nc(N)cc(=O)[nH]1)C1CCS(=O)(=O)C1 (centres undefined) | -0.69% (inactive)
N#CC1=C(N)C(C#N)(C#N)[C@H](c2ccsc2)[C@H]2COCC=C12 | -0.34% (inactive)
N/C(=N\OC(=O)CC1CCCCC1)c1ccccc1 | -1.21% (inactive)
COC(=O)c1ccc(NC(=O)CSc2nncc3ccc(OC)c(OC)c23)cc1 | 26.1% (active)
CC(=O)Nc1ccccc1Sc1ccc2c3c(cccc13)C(=O)N(c1ccc(C)cc1)C2=O | 1.13% (inactive)
CC[N+](C)(CC)CCC[n+]1c(-c2ccccc2)c2cc(N)ccc2c2ccc(N)cc21 | 62.4% (active)
Cc1nc2ccccc2nc1N/N=C/c1ccc(O)cc1O | -3.07% (inactive)

Compound | inhibition
C=CCN(C(=O)Nc1ccc2oc(C)nc2c1)c1ccccc1 | 39.8% (active)
COc1cc2ccccc2cc1C(=O)Nc1ccc(N2CCOCC2)cc1 | 7.08% (inactive)
O=C(NC(=S)Nc1cc(C(F)(F)F)ccc1N1CCOCC1)c1ccc(-c2cccc(Cl)c2)o1 | -0.46% (inactive)
CN(C)c1ccc(NC(=O)c2ccncc2)c2ccccc12 | -9.99% (inactive)
Cn1c(Nc2cccc(Cl)c2)nc2ccccc21 | 22.6% (active)
CCOC(=O)C1CCN(C(=O)CC2C(=O)N(Cc3ccccc3)C(C)c3nc4ccccc4n32)CC1 (centres undefined) | -2.42% (inactive)
Cc1[nH]nc(-c2ccc(OCc3cnn(-c4ccccc4)c3)cc2O)c1Oc1ccc(Cl)cc1 | -2.55% (inactive)
COc1ccc(N2CC(C(=O)NCCN3C(=O)S/C(=C\c4cccnc4)C3=O)CC2=O)c(OC)c1 (centres undefined) | 101% (active)
N#CCCN(C(=O)COC(=O)C1CCN(c2ccc(C(F)(F)F)cn2)CC1)c1ccc(F)cc1 | -2.71% (inactive)
COc1cccc(NC(=O)C2c3cc(OC)c(OC)cc3C(=O)N(C)C2c2cccnc2)c1 (centres undefined) | 69.3% (active)
CCN1CC=C2C(C#N)=C(N)C(C#N)(C#N)[C@H](c3ccoc3)[C@H]2C1 | 30.4% (active)
Oc1ccc(-c2[nH]ncc2-c2nc3ccccc3s2)c(O)c1 | 3.22% (inactive)
Cc1ccc(NC(=O)Nc2ccc3oc(C)nc3c2)cc1 | -0.57% (inactive)
O=C(Nc1ccc(N2CCOCC2)cc1)c1cccc(S(=O)(=O)N2CCOCC2)c1 | -3.19% (inactive)
CC1(OC(=O)CCc2ccccc2)C(=O)C=C2C=C(c3ccc(C#N)cc3)N(CCc3ccccn3)C=C2C1=O (centres undefined) | -12.6% (inactive)
O=C(NCCCN1CCN(c2ccc(F)cc2)CC1)Nc1ccc([N+](=O)[O-])cc1 | -8.31% (inactive)
COc1ccc(CCNS(=O)(=O)c2ccc(Cl)s2)cc1OC | -2.69% (inactive)
Cc1nn(C(=O)c2ccoc2C)c(N)c1-c1ccccc1 | 17.4% (active)
COc1cnn(-c2ccc([N+](=O)[O-])cc2)c(=O)c1Cl | 3.88% (inactive)
Cc1ccc(Nc2ccccc2N)cc1 | -6.09% (inactive)
CCCc1cc(=O)[nH]c(SCC(=O)c2cc(C)n(CCC)c2C)n1 | 1.34% (inactive)
Cc1cc(NS(=O)(=O)c2ccc(NC(=S)NC(=O)c3ccc(F)cc3Cl)cc2)no1 | -2.99% (inactive)
O=C(N/C(=C\c1ccc([N+](=O)[O-])cc1)C(=O)N1CCCCC1)c1ccco1 | 2.37% (inactive)

Compound | inhibition
Cn1c(SCC(=O)Nc2nccs2)nnc1-c1cccnc1 | 0.78% (inactive)
CC1=NN(C(C)C)C(=O)C1 | -8.28% (inactive)
O=C(CN1CCCCCC1)Nc1ccc(Br)cc1Br | 129% (active)
CCC(C(=O)OC)n1cnc2scc(-c3ccc(C)cc3)c2c1=O (centres undefined) | 0.23% (inactive)
Cc1cc(C)c2c(Cn3ccnc3)cc(=O)oc2c1 | -4.75% (inactive)
O=C(CCNS(=O)(=O)c1ccc(Br)s1)NCc1ccccc1Cl | -0.29% (inactive)
CNC(=O)c1ccsc1NC(=O)c1ccc(S(=O)(=O)N2CCOCC2)cc1 | -4.29% (inactive)
COCCCNC(NC(=O)c1ccc(C)cc1)C(Cl)(Cl)Cl (centres undefined) | -2.56% (inactive)
CC(=O)C(C)n1cnc2scc(-c3ccc(C)cc3)c2c1=O (centres undefined) | -5.08% (inactive)
COc1ccc(-n2c(C)cc(C(=O)CN3C(=O)NC4(CCc5ccccc54)C3=O)c2C)cc1 (centres undefined) | 1.38% (inactive)
Cc1ccc(NC(=O)C(C)c2cccc(C(=O)c3ccccc3)c2)cc1 (centres undefined) | 1.32% (inactive)
O=C(Cc1c(F)cccc1Cl)Nc1ncc([N+](=O)[O-])s1 | -0.75% (inactive)
CCOC(=O)N1CCN(C(=O)c2ccccc2N(Cc2ccccc2)S(=O)(=O)c2ccc(OC)cc2)CC1 | -4.41% (inactive)
CCc1nnc(SCc2cccc(F)c2)nc1CC | 24.2% (active)
CCOC(=O)c1cc(NC(=O)SCC(=O)O)c(C)nc1C | 2.33% (inactive)
O=C(O)C1=NN(c2c(F)c(F)cc(F)c2F)C(=O)CC1 | 0.4% (inactive)
Cc1ccn2cc(-c3nonc3C)cc2c1 | 15.3% (active)
CS(=O)(=O)N(CC(=O)N1CCN(c2ccc(F)cc2)CC1)C1CCCCC1 | -2.55% (inactive)
Cc1cc(C)cc(NC(=O)CN2C(=O)c3ccccc3C2=O)c1 | 4.21% (inactive)
COc1cccc(-c2nc(CS(=O)CC(=O)NCc3ccc(F)cc3)c(C)o2)c1 (centres undefined) | 0.77% (inactive)
